Assays:
[1] = biological target: T1, Ephrin type-B receptor 2 (Homo sapiens) (UniProt P29323); details: at 1 µM
T1 sequence (whole entry): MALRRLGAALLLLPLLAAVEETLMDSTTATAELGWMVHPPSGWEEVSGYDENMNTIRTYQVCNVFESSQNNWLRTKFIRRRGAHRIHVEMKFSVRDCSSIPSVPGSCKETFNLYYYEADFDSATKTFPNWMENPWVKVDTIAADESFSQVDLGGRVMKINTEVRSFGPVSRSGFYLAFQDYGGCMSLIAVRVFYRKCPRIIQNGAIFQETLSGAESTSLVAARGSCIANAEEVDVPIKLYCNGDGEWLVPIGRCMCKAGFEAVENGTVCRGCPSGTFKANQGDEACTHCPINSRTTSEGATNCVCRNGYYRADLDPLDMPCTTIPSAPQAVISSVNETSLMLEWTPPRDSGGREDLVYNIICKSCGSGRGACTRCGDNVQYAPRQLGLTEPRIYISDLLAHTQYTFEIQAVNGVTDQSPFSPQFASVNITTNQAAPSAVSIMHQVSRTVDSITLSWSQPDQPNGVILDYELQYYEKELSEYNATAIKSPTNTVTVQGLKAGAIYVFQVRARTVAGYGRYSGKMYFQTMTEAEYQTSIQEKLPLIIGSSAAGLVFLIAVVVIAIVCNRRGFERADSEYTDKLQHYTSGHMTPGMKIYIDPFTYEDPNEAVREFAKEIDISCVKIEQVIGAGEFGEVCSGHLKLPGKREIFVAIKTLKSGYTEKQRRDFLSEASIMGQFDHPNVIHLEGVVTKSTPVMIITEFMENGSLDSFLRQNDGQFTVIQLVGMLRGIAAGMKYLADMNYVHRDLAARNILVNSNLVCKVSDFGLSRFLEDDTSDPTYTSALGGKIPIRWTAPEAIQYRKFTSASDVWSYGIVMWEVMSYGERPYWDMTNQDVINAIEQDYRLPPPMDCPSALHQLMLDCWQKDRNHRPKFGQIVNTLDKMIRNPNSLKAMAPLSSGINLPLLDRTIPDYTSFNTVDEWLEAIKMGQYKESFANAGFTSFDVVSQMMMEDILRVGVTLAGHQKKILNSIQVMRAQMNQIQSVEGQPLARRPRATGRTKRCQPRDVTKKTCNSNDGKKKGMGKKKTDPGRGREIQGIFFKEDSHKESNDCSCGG

[2] = biological target: T2, Ephrin type-B receptor 3 (Homo sapiens) (UniProt P54753); details: at 0.1 µM
T2 sequence (whole entry): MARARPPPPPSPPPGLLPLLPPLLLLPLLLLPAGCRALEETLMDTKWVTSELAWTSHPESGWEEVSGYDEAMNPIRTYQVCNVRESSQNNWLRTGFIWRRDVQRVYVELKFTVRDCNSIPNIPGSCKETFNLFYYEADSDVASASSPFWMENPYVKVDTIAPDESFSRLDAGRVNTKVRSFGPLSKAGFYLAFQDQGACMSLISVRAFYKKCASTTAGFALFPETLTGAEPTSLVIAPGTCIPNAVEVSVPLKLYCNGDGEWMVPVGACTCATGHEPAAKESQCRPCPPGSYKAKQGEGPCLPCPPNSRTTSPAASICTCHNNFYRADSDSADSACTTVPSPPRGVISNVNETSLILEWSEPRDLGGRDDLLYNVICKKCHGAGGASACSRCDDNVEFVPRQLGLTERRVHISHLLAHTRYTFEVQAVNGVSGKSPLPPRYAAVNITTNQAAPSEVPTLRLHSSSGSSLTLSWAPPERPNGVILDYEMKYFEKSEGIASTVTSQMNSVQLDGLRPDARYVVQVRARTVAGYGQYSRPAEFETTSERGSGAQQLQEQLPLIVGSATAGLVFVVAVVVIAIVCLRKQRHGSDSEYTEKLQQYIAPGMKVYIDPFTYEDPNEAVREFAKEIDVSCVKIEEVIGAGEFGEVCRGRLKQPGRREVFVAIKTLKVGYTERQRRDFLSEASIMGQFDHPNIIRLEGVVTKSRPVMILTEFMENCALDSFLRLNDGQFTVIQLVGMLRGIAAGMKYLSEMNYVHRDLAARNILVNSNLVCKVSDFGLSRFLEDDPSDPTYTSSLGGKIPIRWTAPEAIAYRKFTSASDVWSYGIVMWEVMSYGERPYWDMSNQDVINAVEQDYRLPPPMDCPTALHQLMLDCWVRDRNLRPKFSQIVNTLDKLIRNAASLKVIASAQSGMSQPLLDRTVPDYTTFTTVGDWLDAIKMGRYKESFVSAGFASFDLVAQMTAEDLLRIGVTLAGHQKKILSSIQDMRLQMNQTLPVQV

[3] = biological target: T2, Ephrin type-B receptor 3 (Homo sapiens); details: at 1 µM
[4] = biological target: T3, Ephrin type-B receptor 4 (Homo sapiens) (UniProt P54760); details: at 0.1 µM
T3 sequence (whole entry): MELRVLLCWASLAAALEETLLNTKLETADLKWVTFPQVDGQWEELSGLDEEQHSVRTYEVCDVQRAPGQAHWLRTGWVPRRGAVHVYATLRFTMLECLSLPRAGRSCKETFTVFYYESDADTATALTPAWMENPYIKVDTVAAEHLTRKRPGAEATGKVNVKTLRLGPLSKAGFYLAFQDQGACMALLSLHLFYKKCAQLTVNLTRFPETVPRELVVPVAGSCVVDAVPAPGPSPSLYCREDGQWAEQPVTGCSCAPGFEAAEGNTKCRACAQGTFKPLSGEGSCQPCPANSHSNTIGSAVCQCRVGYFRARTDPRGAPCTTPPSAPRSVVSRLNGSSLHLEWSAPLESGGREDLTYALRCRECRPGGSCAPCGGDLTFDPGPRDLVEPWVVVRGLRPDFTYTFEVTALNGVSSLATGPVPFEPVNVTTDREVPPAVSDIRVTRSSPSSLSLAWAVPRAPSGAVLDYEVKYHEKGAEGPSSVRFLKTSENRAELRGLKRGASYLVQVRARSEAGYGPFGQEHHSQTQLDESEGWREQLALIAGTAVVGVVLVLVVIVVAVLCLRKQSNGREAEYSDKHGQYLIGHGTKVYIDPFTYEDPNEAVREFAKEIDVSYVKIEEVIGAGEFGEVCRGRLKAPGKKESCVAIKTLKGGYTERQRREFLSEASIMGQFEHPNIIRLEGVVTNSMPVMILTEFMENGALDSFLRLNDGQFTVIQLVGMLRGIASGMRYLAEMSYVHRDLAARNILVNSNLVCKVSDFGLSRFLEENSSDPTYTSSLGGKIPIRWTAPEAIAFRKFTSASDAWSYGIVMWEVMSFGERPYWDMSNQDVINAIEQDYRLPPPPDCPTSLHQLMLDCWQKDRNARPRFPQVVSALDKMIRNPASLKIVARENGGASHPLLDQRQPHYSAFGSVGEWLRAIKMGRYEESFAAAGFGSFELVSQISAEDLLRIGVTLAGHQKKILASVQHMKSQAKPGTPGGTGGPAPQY

[5] = biological target: T3, Ephrin type-B receptor 4 (Homo sapiens); details: at 1 µM
[6] = biological target: Receptor tyrosine-protein kinase erbB-2 (Homo sapiens) (UniProt P04626); details: at 0.1 µM
Chain of Receptor tyrosine-protein kinase erbB-2 (Homo sapiens) (P04626 whole entry): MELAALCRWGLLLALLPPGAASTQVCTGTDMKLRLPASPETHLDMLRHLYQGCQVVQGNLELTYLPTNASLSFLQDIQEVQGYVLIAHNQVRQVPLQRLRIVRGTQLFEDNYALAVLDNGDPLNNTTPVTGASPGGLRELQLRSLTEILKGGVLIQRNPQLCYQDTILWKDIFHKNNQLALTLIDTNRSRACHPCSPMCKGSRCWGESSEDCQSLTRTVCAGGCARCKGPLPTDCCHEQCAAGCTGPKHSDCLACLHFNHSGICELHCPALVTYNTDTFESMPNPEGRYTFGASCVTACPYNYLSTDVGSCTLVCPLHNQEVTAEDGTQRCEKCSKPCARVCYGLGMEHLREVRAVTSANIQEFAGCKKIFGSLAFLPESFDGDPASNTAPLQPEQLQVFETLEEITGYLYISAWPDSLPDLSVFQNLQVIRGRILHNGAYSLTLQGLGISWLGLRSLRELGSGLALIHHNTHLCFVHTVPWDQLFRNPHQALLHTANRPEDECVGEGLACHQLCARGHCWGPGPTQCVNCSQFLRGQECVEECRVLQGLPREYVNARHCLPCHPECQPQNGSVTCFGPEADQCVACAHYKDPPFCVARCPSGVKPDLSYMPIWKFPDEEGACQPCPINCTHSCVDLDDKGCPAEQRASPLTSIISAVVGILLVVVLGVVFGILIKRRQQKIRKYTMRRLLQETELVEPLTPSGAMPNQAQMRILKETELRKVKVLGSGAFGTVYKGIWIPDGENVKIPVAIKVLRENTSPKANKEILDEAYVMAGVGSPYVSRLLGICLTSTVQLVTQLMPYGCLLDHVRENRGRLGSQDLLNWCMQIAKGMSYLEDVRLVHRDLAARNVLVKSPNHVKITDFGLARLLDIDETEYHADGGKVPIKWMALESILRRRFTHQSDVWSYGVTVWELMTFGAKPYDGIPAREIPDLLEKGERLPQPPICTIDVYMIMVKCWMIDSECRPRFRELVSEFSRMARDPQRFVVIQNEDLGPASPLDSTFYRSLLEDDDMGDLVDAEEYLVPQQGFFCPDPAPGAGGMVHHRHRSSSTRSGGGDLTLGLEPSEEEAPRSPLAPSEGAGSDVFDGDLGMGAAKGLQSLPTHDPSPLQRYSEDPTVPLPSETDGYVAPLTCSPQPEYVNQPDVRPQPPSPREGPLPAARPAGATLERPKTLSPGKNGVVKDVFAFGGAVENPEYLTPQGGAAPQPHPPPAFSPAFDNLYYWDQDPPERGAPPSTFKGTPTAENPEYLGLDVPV

[7] = biological target: Receptor tyrosine-protein kinase erbB-2 (Homo sapiens) (UniProt P04626); details: at 1 µM
[8] = biological target: Receptor tyrosine-protein kinase erbB-4 (Homo sapiens) (UniProt Q15303); details: at 0.1 µM
Chain of Receptor tyrosine-protein kinase erbB-4 (Homo sapiens) (Q15303 whole entry): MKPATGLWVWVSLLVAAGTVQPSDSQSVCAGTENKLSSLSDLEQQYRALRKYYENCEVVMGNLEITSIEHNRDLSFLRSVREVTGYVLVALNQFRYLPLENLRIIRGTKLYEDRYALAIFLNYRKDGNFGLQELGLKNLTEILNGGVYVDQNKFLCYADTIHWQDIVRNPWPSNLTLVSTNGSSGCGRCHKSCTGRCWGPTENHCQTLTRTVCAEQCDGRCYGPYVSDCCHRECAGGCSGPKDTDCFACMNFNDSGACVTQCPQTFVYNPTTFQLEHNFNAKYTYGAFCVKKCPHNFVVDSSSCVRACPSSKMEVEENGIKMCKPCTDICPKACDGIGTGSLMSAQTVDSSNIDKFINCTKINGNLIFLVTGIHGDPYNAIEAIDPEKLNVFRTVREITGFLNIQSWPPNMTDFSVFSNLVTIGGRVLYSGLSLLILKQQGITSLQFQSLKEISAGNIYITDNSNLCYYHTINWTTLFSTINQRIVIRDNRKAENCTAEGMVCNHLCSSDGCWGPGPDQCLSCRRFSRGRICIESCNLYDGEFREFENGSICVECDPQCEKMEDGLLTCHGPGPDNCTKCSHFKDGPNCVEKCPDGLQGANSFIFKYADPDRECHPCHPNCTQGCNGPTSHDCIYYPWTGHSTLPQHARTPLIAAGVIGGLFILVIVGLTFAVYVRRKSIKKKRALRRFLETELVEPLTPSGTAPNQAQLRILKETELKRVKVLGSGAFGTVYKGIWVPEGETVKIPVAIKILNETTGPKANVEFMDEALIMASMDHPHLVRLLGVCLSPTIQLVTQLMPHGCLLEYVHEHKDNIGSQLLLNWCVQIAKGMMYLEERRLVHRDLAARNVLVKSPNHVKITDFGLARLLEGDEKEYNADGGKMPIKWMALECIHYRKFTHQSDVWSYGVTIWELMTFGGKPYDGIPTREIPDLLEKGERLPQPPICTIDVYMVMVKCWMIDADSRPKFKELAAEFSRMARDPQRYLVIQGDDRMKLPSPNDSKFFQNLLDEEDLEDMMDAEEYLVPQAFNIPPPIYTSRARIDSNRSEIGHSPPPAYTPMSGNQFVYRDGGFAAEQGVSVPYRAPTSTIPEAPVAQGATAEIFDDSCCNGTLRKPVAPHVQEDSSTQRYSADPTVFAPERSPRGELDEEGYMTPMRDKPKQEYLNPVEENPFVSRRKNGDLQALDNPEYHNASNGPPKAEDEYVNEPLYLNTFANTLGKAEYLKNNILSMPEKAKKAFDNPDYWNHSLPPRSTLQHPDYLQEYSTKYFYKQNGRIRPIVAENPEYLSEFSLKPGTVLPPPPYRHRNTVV

[9] = biological target: Receptor tyrosine-protein kinase erbB-4 (Homo sapiens) (UniProt Q15303); details: at 1 µM
[10] = biological target: Tyrosine-protein kinase Fer (Homo sapiens) (UniProt P16591); details: at 0.1 µM
[11] = biological target: Tyrosine-protein kinase Fer (Homo sapiens) (UniProt P16591); details: at 1 µM
[12] = biological target: Tyrosine-protein kinase Fes/Fps (Homo sapiens) (UniProt P07332); details: at 0.1 µM
[13] = biological target: Tyrosine-protein kinase Fes/Fps (Homo sapiens) (UniProt P07332); details: at 1 µM
[14] = biological target: Fibroblast growth factor receptor 1 (Homo sapiens) (UniProt P11362); details: at 0.1 µM
Chain of Fibroblast growth factor receptor 1 (Homo sapiens) (P11362 22-822 limits assumed): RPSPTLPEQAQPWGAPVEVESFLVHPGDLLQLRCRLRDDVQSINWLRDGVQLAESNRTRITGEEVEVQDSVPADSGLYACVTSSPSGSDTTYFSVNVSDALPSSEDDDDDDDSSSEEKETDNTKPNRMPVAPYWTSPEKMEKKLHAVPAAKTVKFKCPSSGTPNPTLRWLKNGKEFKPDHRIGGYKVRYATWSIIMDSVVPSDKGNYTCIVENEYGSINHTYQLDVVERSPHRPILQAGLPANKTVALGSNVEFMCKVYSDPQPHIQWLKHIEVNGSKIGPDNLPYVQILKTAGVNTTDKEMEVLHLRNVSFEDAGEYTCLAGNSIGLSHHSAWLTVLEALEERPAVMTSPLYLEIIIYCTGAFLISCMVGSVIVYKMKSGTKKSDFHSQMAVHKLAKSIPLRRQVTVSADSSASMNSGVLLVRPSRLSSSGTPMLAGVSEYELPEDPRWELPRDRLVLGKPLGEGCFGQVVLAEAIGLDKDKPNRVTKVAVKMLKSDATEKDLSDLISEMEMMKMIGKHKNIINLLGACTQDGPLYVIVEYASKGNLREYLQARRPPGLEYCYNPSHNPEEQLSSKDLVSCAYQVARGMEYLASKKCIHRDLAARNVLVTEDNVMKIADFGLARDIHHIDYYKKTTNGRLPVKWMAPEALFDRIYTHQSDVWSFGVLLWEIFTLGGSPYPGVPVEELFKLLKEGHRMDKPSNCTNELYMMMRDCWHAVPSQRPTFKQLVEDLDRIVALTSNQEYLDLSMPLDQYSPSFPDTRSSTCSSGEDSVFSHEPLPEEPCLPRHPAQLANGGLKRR

[15] = biological target: Fibroblast growth factor receptor 1 (Homo sapiens) (UniProt P11362); details: at 1 µM
[16] = biological target: Fibroblast growth factor receptor 2 (Homo sapiens) (UniProt P21802); details: at 0.1 µM
Chain of Fibroblast growth factor receptor 2 (Homo sapiens) (P21802 22-821 limits assumed): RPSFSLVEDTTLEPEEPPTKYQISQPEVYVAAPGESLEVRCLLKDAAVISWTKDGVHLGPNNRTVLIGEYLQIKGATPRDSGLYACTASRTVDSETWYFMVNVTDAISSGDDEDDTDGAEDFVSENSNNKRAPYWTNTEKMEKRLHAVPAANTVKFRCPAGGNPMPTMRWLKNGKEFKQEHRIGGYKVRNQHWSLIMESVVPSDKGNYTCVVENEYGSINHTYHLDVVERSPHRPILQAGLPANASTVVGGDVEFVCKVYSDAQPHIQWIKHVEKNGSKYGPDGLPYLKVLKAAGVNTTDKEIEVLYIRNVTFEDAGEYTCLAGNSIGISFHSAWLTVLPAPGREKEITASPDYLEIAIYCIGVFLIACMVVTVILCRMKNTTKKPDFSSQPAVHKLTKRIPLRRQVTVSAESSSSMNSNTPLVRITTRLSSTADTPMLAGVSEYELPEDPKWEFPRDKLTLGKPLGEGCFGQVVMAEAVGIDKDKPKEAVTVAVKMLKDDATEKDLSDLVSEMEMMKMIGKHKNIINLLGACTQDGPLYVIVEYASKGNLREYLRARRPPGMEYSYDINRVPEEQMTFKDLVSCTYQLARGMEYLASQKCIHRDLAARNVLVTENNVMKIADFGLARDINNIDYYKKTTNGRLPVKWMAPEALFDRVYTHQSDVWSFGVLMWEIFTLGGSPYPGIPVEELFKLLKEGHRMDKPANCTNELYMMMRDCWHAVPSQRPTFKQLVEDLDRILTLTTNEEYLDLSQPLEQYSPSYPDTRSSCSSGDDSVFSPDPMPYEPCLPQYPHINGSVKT

[17] = biological target: Fibroblast growth factor receptor 2 (Homo sapiens) (UniProt P21802); details: at 1 µM
[18] = biological target: Fibroblast growth factor receptor 3 (Homo sapiens) (UniProt P22607); details: at 0.1 µM
[19] = biological target: Fibroblast growth factor receptor 3 (Homo sapiens) (UniProt P22607); details: at 1 µM
[20] = biological target: Fibroblast growth factor receptor 4 (Homo sapiens) (UniProt P22455); details: at 0.1 µM;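 note: values are mean percent inhibition of FGFR4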
Chain of Fibroblast growth factor receptor 4 (Homo sapiens) (P22455 22-802 limits assumed): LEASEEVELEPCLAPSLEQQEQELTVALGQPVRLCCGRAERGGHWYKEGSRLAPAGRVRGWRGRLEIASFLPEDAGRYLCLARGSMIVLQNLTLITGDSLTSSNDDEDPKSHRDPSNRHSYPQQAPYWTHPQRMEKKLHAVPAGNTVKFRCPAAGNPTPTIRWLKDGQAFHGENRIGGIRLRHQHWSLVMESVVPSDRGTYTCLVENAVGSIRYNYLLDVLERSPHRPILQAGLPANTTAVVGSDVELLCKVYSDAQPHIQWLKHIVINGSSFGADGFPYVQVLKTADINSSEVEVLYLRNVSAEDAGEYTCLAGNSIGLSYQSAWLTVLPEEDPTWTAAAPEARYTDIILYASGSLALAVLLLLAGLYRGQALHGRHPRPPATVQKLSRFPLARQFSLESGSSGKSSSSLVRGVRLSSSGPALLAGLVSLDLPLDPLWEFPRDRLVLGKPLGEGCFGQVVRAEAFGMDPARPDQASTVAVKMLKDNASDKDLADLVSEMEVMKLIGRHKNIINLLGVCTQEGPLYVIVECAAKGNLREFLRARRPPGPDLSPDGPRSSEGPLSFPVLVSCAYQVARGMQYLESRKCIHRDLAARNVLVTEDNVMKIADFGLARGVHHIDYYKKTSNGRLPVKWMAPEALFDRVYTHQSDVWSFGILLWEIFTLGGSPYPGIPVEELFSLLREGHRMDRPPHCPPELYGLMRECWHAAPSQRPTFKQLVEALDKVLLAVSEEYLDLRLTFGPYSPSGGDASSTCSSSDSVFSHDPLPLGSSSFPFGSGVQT

Row | SMILES | inhibition [1] | inhibition [2] | inhibition [3] | inhibition [4] | inhibition [5] | inhibition [6] | inhibition [7] | inhibition [8] | inhibition [9] | inhibition [10] | inhibition [11] | inhibition [12] | inhibition [13] | inhibition [14] | inhibition [15] | inhibition [16] | inhibition [17] | inhibition [18] | inhibition [19] | inhibition [20]
1 | COc1ccc(-c2cc(-c3c[nH]nc3-c3ccccn3)ccn2)cc1 | 10.2% | 4.76% | 2.2% | 2.71% | 2.68% | 2.88% | 6.13% | 9.37% | 10.6% | 3.16% | 7.83% | 3.39% | 3.93% | 1.12% | -0.51% | 1.91% | 4.55% | 8.17% | 5.23% | -2.23%
2 | CC(=O)NCc1cccc(C#Cc2cncnc2Nc2ccc(OCc3cccc(F)c3)c(Cl)c2)c1 | -0.33% | 2.82% | 2.99% | 0.57% | 2.91% | -0.95% | -0.83% | 11.6% | 50.4% | 2.72% | 0.86% | 0.32% | 0.52% | -0.81% | -0.46% | -2.84% | -0.08% | 0.88% | 0.49% | 0.41%
3 | Clc1ccc(-c2nn3ncccc3c2-c2ccnc(Nc3ccccc3)n2)cc1 | 55.4% | 4.87% | 5.92% | 6.02% | 37.2% | -4.83% | 6.14% | 27.9% | 69.5% | 1.86% | 4.34% | 0.87% | 1.62% | -0.82% | 7.85% | 0.58% | 10.3% | 4.85% | 6% | 1.52%

From ChEMBL document CHEMBL1961873, “Compounds: GSK PKIS; Assays: Nanosyn kinase panel” (2012)
